A short description of assay [1]: ACEA_ER_80hr: ACEA Biosciences xCELLigence Real-Time Cell Analysis on Estrogen Receptor Agonism for Proliferation (AID 2282667; active = hit-call score of the fitted dose curve at least 0.9, where 1 is the maximum). The following applies: T47D proliferation, impedance (xCELLigence), 80 h. An outline of the steps: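 Real-time electrical impedance tracked growth of the human breast line T47D, with the 80 h post-dosing value used. Dosing spanned eight 1:4 steps down from a 100 uM final top concentration, run in duplicate.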

Assay [2] can be described thus: ATG_CRE_CIS: Attagene CIS-FACTORIAL HepG2 Assay for human cAMP Responsive Element (CRE) binding protein 3 (AID 2282926). The following applies: HepG2 CRE cis-reporter, Attagene multiplexed mRNA; actives raise or lower the signal. An outline of the steps: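 Assay format: transient reporter transfection of HepG2, 24 h treatment, total RNA isolation with DNase I step. Reporter abundance read by fluorescence after PCR and capillary separation; DMSO-normalised gain or loss fitting.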

Assay [3] addresses CCAAT/enhancer-binding protein beta (Homo sapiens) (UniProt P17676). Put plainly: ATG_C_EBP_CIS: Attagene CIS-FACTORIAL HepG2 Assay for human CCAAT/Enhancer Binding Protein (C/EBP) beta (AID 2282927). To be noted: HepG2 Attagene cis-factorial transcription factor reporter; actives raise or lower the signal. An outline of the steps: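 HepG2, transient MRTU transfection, 24 h treatment. RT-PCR plus CE fluorescence; DMSO negative control, bidirectional fit.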

Assay [4] is described as follows: ATG_CMV_CIS: Attagene CIS-FACTORIAL HepG2 Assay for human CMV (Internal Marker) (AID 2282928).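 Note: endpoint acts as a background internal control marker rather than a target.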 The following applies: HepG2 CMV promoter reporter, transcription factor profiling; actives raise or lower the signal. An outline of the steps: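 Reporter transcripts from transfected HepG2 cells are isolated after 24 h of chemical dosing, reverse-transcribed and amplified. Fragments labeled with 6-FAM are cut with HpaI and quantified by capillary electrophoresis; DMSO defines baseline.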

Assay [5] in a line: ATG_DR4_LXR_CIS: Attagene CIS-FACTORIAL HepG2 Assay for human Liver X Receptor (LXR), DR4 submotif (AID 2282929). To be noted: HepG2 Attagene DR4 cis-reporter, mRNA transcription; actives raise or lower the signal. An outline of the steps:
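Fluorescence intensity of labelled reporter cDNA fragments, separated by capillary electrophoresis, gives the signal. HepG2 cells bearing cis-regulated reporter constructs were treated 24 h; activity fitted bidirectionally relative to DMSO negative control.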

For assay [6], the target named is Aryl hydrocarbon receptor (Homo sapiens) (UniProt P35869). As to the kind of experiment: ATG_Ahr_CIS: Attagene CIS-FACTORIAL HepG2 Assay for human Aryl Hydrocarbon Receptor (Ahr) (AID 2282930). The following applies: HepG2 AhR cis-factorial reporter transcription; actives raise or lower the signal. In short, it runs like this: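 Endogenous factor activity is tracked through cis-promoter reporter units transfected into HepG2 cells. Transcript levels at 24 h are read by fluorescent RT-PCR and capillary electrophoresis, with activity in either direction scored relative to DMSO.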

A short description of assay [7]: ATG_AP_1_CIS: Attagene CIS-FACTORIAL HepG2 Assay for human Activator Protein 1 (AP-1) (AID 2282931). The following applies: HepG2 Attagene cis-factorial AP-1 reporter mRNA; actives raise or lower the signal. An outline of the steps:
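Multiplexed HepG2 reporter assay, 24 h dosing. mRNA induction detected by RT-PCR plus capillary electrophoresis. Activity fitted in both directions against DMSO.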

A short description of assay [8]: ATG_AP_2_CIS: Attagene CIS-FACTORIAL HepG2 Assay for human Activator Protein 2 (AP-2) (AID 2282932). The following applies: HepG2 AP-2 cis-reporter, Attagene transcription factor profiling; actives raise or lower the signal. An outline of the steps:
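Read-out: fluorescent reporter mRNA via RT-PCR and capillary electrophoresis, 24 h post-dose in transiently transfected HepG2. Endogenous factors drive cis-promoter reporters; gain or loss of signal fitted bidirectionally against DMSO.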

A short description of assay [9]: ATG_BRE_CIS: Attagene CIS-FACTORIAL HepG2 Assay for human Bone Morphogenetic Protein (BMP) Response Element (BRE) (AID 2282933). The following applies: HepG2 BMP response element reporter, Attagene transcription factor profiling; actives raise or lower the signal. An outline of the steps:
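Endogenous transcription factor activity at a BMP response element was monitored in transfected HepG2 cells 24 h after dosing. Fluorescent RT-PCR products were resolved by capillary electrophoresis, and activity was fitted in both directions versus DMSO.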

The target of assay [10] is Retinoic acid receptor alpha (Homo sapiens) (UniProt P10276). As to the kind of experiment: ATG_DR5_RAR_CIS: Attagene CIS-FACTORIAL HepG2 Assay for human Retinoic Acid Receptor Alpha (RARE), DR5 submotif (AID 2282934).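 For AC50: reporter responds to endogenous RAR alpha beta and gamma in HepG2 not RARA alone.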 To be noted: HepG2 Attagene cis-factorial RARE DR5 reporter, mRNA; actives raise or lower the signal. In short, it runs like this: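 After 24 h of chemical exposure, transiently transfected HepG2 cells were lysed for total RNA; the DR5-regulated reporter transcript was quantified via RT-PCR and capillary electrophoresis, with activity fitted bidirectionally against DMSO.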

Assay [11] addresses Transcription factor E2F1 (Homo sapiens) (UniProt Q01094). As to the kind of experiment: ATG_E2F_CIS: Attagene CIS-FACTORIAL HepG2 Assay for human E2F Transcription Factor 1 (AID 2282935). The following applies: HepG2 Attagene cis-reporter, E2F reporter RNA transcripts; actives raise or lower the signal. In short, it runs like this:
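Transient MRTU transfection of HepG2; 24 h compound exposure; RNA → oligo(dT) RT → PCR → FAM label → HpaI cut → CE fluorescence. Gain/loss of signal fit against DMSO.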

Assay [12] in a line: ATG_E_Box_CIS: Attagene CIS-FACTORIAL HepG2 Assay for human Enhancer Box (E-box) (AID 2282936). The following applies: HepG2 E-box cis-reporter transcription, actives raise or lower the signal. In short, it runs like this:
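Transiently transfected HepG2, endogenous TF-driven reporters, 24 h dosing. Readout: RT-PCR plus capillary electrophoresis of fluorescent reporter fragments. Gain or loss of signal fitted bidirectionally against DMSO baseline.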

Assay [13] in a line: ATG_M_61_CIS: Attagene CIS-FACTORIAL HepG2 Assay for M61 Transcription Factor (Internal Marker) (AID 2282937). To be noted: HepG2 Attagene CIS-FACTORIAL M61 internal marker reporter; actives raise or lower the signal. In short, it runs like this:
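Endogenous transcription factor activity in HepG2 is read through transiently transfected cis-element reporter units. After 24 h dosing, RNA undergoes reverse transcription, PCR and primer extension with 6-FAM before capillary electrophoresis; DMSO-referenced bidirectional fit.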

Assay [14] in a line: ATG_EGR_CIS: Attagene CIS-FACTORIAL HepG2 Assay for human Early Growth Response 1 (EGR1) (AID 2282938). The following applies: HepG2 Attagene CIS-FACTORIAL EGR reporter mRNA; actives raise or lower the signal. An outline of the steps:
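Activity is taken as induction or loss of reporter mRNA versus DMSO, fitted bidirectionally. Transcripts from cis-regulated reporter units in transiently transfected HepG2 were measured after 24 h by RT-PCR with capillary electrophoresis.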

Assay [15] in a line: ATG_M_19_CIS: Attagene CIS-FACTORIAL HepG2 Assay for M19 Transcription Factor (Internal Marker) (AID 2282939). To be noted: HepG2 Attagene CIS-FACTORIAL M19 internal marker reporter; actives raise or lower the signal. An outline of the steps:
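Background-control endpoint from a multiplexed HepG2 reporter panel. Cells carrying cis-regulated reporter constructs are treated 24 h, then reporter transcripts are amplified, fluorescently labelled and sized by capillary electrophoresis. DMSO defines baseline.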

Assay [16] is described as follows: ATG_ERE_CIS: Attagene CIS-FACTORIAL HepG2 Assay for Estrogen Response Element (ERE) (AID 2282940). To be noted: HepG2 ERE cis-reporter, Attagene RNA transcript; actives raise or lower the signal. In short, it runs like this:
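Cells used were human hepatoma HepG2, transfected with multiple reporter transcription units under cis-regulatory promoters. Reporter mRNA, read 24 h post-dosing via fluorescent RT-PCR products on capillary electrophoresis, was fitted bidirectionally relative to DMSO.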

The nature of assay [17]: ATG_Ets_CIS: Attagene CIS-FACTORIAL HepG2 Assay for human Erythroblast Transformation Specific (ETS) (AID 2282941). The following applies: HepG2 ETS cis-reporter transcription, actives raise or lower the signal. An outline of the steps:
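Bidirectional fit versus DMSO of reporter mRNA signal, detected by RT-PCR and capillary electrophoresis in HepG2 cells transiently transfected with cis-element reporters and dosed 24 h.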

The target of assay [18] is Hepatocyte nuclear factor 3-beta (Homo sapiens) (UniProt Q9Y261). Put plainly: ATG_FoxA2_CIS: Attagene CIS-FACTORIAL HepG2 Assay for human Forkhead box A2 (FOXA2) (AID 2282942). The following applies: HepG2 cis-reporter transcription factor activity, 24 h; actives raise or lower the signal. In short, it runs like this: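 Reporter transcript induction is measured by fluorescence after capillary electrophoresis of RT-PCR products from HepG2 cells exposed 24 h. Cis-regulated reporter units report endogenous factor activity; curves fitted both directions against DMSO.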

The nature of assay [19]: ATG_FoxO_CIS: Attagene CIS-FACTORIAL HepG2 Assay for human Forkhead box O (FoxO) (AID 2282943). To be noted: HepG2 Attagene cis-reporter, FoxO element, mRNA; actives raise or lower the signal. In short, it runs like this: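 Transfected HepG2 reporter cells exposed to test chemical for 24 h; reporter RNA measured by reverse transcription, PCR and fluorescent capillary electrophoresis; curves fitted for increases and decreases against DMSO.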

Assay [20] is described as follows: ATG_GATA_CIS: Attagene CIS-FACTORIAL HepG2 Assay for human GATA Binding Protein (AID 2282944). The following applies: HepG2 GATA cis-element reporter, Attagene multiplex mRNA; actives raise or lower the signal. An outline of the steps: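 Endogenous transcription factor activity was captured through cis-promoter-driven reporters in transfected HepG2 cells. After 24 h exposure, reporter transcripts were quantified by RT-PCR with fluorescent capillary electrophoresis, and responses fitted both directions against DMSO.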

A word on the AC50: it is the midpoint of the concentration-response curve, whichever way the signal moves.

Results filed as inconclusive are left out. Calls of active or inactive are those of the source. Rule for the calls, unless noted: active = hit-call score of the fitted dose curve at least 0.9, where 1 is the maximum; inactive = score below 0.9.

Sequence of Hepatocyte nuclear factor 3-beta (Homo sapiens) (Q9Y261 whole entry, looked up): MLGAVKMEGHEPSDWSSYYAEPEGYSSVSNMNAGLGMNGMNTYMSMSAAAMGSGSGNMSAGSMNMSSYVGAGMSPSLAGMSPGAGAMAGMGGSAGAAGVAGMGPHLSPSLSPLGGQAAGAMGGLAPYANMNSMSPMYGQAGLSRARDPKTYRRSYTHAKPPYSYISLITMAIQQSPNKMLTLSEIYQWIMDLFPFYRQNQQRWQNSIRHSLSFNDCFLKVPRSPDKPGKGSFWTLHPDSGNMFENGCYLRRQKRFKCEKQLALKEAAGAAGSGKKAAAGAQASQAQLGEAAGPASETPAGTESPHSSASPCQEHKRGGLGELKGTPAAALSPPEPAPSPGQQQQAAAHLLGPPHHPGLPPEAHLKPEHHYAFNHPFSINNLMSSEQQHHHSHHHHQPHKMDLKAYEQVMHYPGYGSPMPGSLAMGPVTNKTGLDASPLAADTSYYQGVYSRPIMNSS
Sequence of Retinoic acid receptor alpha (Homo sapiens) (P10276 whole entry, looked up): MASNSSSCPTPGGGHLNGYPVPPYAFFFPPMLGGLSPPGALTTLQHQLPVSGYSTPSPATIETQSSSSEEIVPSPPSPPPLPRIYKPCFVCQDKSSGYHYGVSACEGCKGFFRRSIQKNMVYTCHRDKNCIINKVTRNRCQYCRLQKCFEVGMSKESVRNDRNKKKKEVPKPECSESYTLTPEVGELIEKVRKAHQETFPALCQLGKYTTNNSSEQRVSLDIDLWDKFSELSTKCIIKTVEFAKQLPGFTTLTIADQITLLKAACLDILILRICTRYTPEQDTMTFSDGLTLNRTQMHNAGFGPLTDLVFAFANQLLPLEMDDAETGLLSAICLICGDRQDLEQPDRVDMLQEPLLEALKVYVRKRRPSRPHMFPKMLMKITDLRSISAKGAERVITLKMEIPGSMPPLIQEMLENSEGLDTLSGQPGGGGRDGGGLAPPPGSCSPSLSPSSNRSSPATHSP
Sequence of Transcription factor E2F1 (Homo sapiens) (Q01094 whole entry, looked up): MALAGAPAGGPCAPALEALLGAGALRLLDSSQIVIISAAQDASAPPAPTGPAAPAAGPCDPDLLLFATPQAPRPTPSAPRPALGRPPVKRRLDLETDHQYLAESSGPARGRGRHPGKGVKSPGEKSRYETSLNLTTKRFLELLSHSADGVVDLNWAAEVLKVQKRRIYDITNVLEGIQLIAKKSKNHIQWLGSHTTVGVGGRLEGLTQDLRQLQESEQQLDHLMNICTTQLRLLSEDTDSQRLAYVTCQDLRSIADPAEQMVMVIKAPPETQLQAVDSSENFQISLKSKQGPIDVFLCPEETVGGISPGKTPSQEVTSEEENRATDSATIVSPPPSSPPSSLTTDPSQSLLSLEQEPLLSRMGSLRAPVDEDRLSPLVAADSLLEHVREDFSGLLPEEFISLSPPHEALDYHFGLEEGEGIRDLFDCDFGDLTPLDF
Sequence of Aryl hydrocarbon receptor (Homo sapiens) (P35869 whole entry, looked up): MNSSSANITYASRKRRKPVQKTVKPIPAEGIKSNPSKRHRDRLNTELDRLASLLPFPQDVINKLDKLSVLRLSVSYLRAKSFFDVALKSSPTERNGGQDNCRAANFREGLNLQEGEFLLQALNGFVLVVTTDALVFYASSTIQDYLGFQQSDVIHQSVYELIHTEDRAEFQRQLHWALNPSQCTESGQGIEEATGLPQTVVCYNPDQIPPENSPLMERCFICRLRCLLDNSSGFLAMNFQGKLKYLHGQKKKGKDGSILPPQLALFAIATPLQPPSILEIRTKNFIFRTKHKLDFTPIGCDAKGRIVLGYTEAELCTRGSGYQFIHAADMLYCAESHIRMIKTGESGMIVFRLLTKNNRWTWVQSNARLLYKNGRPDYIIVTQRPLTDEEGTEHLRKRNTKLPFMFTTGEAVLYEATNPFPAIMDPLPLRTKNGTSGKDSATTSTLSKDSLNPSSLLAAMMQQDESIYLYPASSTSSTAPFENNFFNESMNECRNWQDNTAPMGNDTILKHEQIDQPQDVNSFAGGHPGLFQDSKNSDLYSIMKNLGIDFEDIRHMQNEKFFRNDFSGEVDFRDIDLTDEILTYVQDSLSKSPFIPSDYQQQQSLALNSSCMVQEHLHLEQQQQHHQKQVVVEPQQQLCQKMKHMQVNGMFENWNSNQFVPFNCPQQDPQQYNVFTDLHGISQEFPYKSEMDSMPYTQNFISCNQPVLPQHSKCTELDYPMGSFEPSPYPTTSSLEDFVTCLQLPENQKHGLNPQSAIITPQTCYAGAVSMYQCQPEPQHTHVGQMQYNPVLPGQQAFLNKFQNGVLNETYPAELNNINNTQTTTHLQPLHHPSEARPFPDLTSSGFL
Sequence of CCAAT/enhancer-binding protein beta (Homo sapiens) (P17676 whole entry, looked up): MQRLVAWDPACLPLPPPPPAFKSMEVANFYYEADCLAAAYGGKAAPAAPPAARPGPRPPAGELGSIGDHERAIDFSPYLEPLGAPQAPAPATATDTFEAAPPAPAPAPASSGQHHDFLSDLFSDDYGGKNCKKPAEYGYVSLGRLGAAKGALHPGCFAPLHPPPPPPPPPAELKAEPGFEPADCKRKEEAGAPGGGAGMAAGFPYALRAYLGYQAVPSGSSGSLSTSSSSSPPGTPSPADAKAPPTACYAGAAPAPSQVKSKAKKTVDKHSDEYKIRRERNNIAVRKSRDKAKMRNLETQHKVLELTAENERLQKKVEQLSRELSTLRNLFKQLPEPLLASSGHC

Regarding `C=C[C@@]1(C)CC(=O)[C@]2(O)[C@@]3(C)[C@@H](O)CCC(C)(C)[C@@H]3[C@H](O)[C@H](OC(C)=O)[C@@]2(C)O1`, the AC50 in assay [1] is 2590 nM (active); in assay [2], 3450 nM (active); in assay [4], 476 nM (active); in assay [5], 510 nM (active); in assay [10], 3810 nM (active); in assay [16], 895 nM (active). Moreover, the result in assay [3], in [6], in assay [7], in assay [8], in assay [9] and in [11] was inactive. For the same compound, the outcome in assay [12], in [13], in [14], in [15], in [17] and in [18] was inactive. Besides, the result in assay [19] and in assay [20] was inactive.
Turning to `O=C(Oc1ccccc1)c1ccccc1O`, the compound was called inactive in assay [1], in assay [2], in [3], in [4], in [5] and in [6]. Further, the compound was called inactive in assay [7], in assay [8], in [9], in assay [10], in [11] and in [12]. For the same compound, the call in assay [13], in assay [14], in [15], in assay [16], in assay [17] and in assay [18] was inactive. For the same compound, the compound was called inactive in assay [19] and in [20].
For `C=C(C)C(=O)OCCOC(=O)C(=C)C`, the call in [1], in [2], in [3], in assay [4], in assay [5] and in [6] was inactive. For the same compound, the compound was called inactive in assay [7], in assay [8], in [9], in [10], in assay [11] and in assay [12]. The outcome in assay [13], in [14], in [15], in assay [16], in [17] and in [18] was inactive. The call in assay [19] and in [20] was inactive.
For the compound `CCCCOC(=O)C(C)CC` (stereo not given), the compound was called inactive in assay [1], in assay [2], in [3], in assay [4], in [5] and in [6]. In addition, the result in [7], in assay [8], in [9], in [10], in [11] and in assay [12] was inactive. Further, the call in [13], in assay [14], in assay [15], in [16], in [17] and in assay [18] was inactive. For the same compound, the outcome in [19] and in assay [20] was inactive.
